Drawing on PubChem BioAssay (NCI), this text covers growth for 14 compounds.

Some test systems named below: SR leukemia; RPMI-8226 leukemia; OVCAR-8 ovarian; OVCAR-5 ovarian; OVCAR-4 ovarian; SK-OV-3 ovarian; IGROV1 ovarian; OVCAR-3 ovarian; HS 578T breast; NCI/ADR-RES ovarian.
Holding throughout (assay): NCI-60 one-dose screen, 48 h (100 = growth as untreated, 0 = no growth, -100 = all killed)
Holding throughout (settings): 10 µM unless noted

The panel holds about 83,000 compounds, 20% with a hit somewhere; the sample as a whole holds those more often.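 Compound tested at a single concentration for 48 hours in 96-well plates; a percent growth value below 10 was scored as active.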 Values without a mark were called inactive. Calls of active or inactive are those of the source.

For `COC(=O)c1cccc([N+](=O)[O-])c1`, the growth with SR leukemia is 99%; in the test with RPMI-8226 leukemia it was 102%; in the test on OVCAR-8 ovarian, 107%; in the test with OVCAR-5 ovarian it was 111%; in the test with OVCAR-4 ovarian, 130%; in the test on SK-OV-3 ovarian, 115%. Moreover, the growth in the test on IGROV1 ovarian was 111%; with OVCAR-3 ovarian it was 108%; in the test on HS 578T breast, 102%; with NCI/ADR-RES ovarian it was 102%.
Consider `CCCCCCCCCCCCCCCCCCSC(=N)N`, for which the growth in the test on SR leukemia was -13.5% (active); in the test with RPMI-8226 leukemia, 61.7%; in the test with OVCAR-8 ovarian, 86.9%; in the test with OVCAR-5 ovarian, 83.2%; in the test on OVCAR-4 ovarian, 76.1%; in the test with SK-OV-3 ovarian, 83.3%. Moreover, the growth is 70.5% in the test on IGROV1 ovarian, 89.5% in the test with OVCAR-3 ovarian, 100% with HS 578T breast and 81% in the test on NCI/ADR-RES ovarian.
In the case of `C#CCSc1nnnn1-c1ccccc1`, the growth is 86.9% with SR leukemia; 72.4% with RPMI-8226 leukemia; 80.9% in the test with OVCAR-8 ovarian; 92% with OVCAR-5 ovarian; 92.6% in the test on OVCAR-4 ovarian; 104% in the test on SK-OV-3 ovarian. In addition, the growth in the test on IGROV1 ovarian was 92.8%; in the test with OVCAR-3 ovarian it was 79.1%; in the test with HS 578T breast it was 102%; with NCI/ADR-RES ovarian, 86.7%.
Take `CCCCOC(=O)c1ccccc1O`: the growth was 154% in the test with SR leukemia; 16.5% in the test with RPMI-8226 leukemia; 107% in the test with OVCAR-8 ovarian; 101% with OVCAR-5 ovarian; 105% in the test with OVCAR-4 ovarian; 110% with SK-OV-3 ovarian. Further, the growth in the test on IGROV1 ovarian is 118%; with OVCAR-3 ovarian, 124%; in the test on HS 578T breast it was 103%; in the test with NCI/ADR-RES ovarian, 110%.
As for `C=COC(=O)CCOCC(CC)CCCC` (stereo not given), the growth in the test on SR leukemia was 99.2%; in the test with RPMI-8226 leukemia, 53.2%; with OVCAR-8 ovarian, 114%; in the test on OVCAR-5 ovarian it was 103%; in the test with OVCAR-4 ovarian, 96.2%; with SK-OV-3 ovarian, 113%. The growth was 105% in the test with IGROV1 ovarian, 98% in the test on OVCAR-3 ovarian, 105% in the test with HS 578T breast and 105% in the test on NCI/ADR-RES ovarian.
For `O=C(NCc1ccco1)Nc1cccc2c(NC(=O)NCc3ccco3)cccc12`, the growth in the test on SR leukemia was 69.4% [100 µM]; in the test on RPMI-8226 leukemia, 33.9% [100 µM]; in the test with OVCAR-8 ovarian, -73.4% [100 µM] (active); with OVCAR-5 ovarian, 66.4% [100 µM]; with OVCAR-4 ovarian it was 92.3% [100 µM]; in the test with SK-OV-3 ovarian it was 111% [100 µM]. The growth was 66.3% [100 µM] in the test with IGROV1 ovarian, 97.5% [100 µM] in the test with OVCAR-3 ovarian, 88.2% [100 µM] in the test on HS 578T breast and 103% [100 µM] with NCI/ADR-RES ovarian.
As to `O=S(=O)(O)C(C(I)I)S(=O)(=O)O`, the growth in the test on SR leukemia is 101%; in the test on RPMI-8226 leukemia it was 114%; with OVCAR-8 ovarian, 101%; in the test with OVCAR-5 ovarian, 114%; with OVCAR-4 ovarian, 107%; in the test with SK-OV-3 ovarian, 106%. Also, the growth is 114% in the test on IGROV1 ovarian, 105% in the test with OVCAR-3 ovarian, 93.7% with HS 578T breast and 113% with NCI/ADR-RES ovarian.
With `Nc1nc(Cl)cc(Cl)n1`, the growth was 93.6% in the test on SR leukemia; 114% with RPMI-8226 leukemia; 112% in the test on OVCAR-8 ovarian; 103% in the test with OVCAR-5 ovarian; 112% in the test on OVCAR-4 ovarian; 91.1% with SK-OV-3 ovarian. Besides, the growth in the test on IGROV1 ovarian was 100%; in the test on OVCAR-3 ovarian, 111%; in the test with HS 578T breast it was 113%; in the test on NCI/ADR-RES ovarian, 95.8%.
For the compound `O=S(=O)(c1ccc(NC(=S)NCc2cccnc2)cc1)N1CCCCC1`, the growth in the test with SR leukemia was 49.1%; in the test on RPMI-8226 leukemia, 36.2%; in the test with OVCAR-8 ovarian it was 110%; with OVCAR-5 ovarian it was 59.8%; in the test on OVCAR-4 ovarian it was 95.6%; with SK-OV-3 ovarian, 79.3%. For the same compound, the growth is 62% in the test with IGROV1 ovarian, 82.3% with OVCAR-3 ovarian, 70.3% with HS 578T breast and 63.4% in the test on NCI/ADR-RES ovarian.
For the compound `CC(c1ccccc1)N(C)C` (stereo not given), the growth is 67.3% with SR leukemia; 155% in the test on RPMI-8226 leukemia; 117% in the test with OVCAR-8 ovarian; 92.8% in the test on OVCAR-5 ovarian; 77.3% in the test on OVCAR-4 ovarian; 103% with SK-OV-3 ovarian. Also, the growth with IGROV1 ovarian is 152%; in the test with OVCAR-3 ovarian, 120%; in the test on HS 578T breast, 153%; with NCI/ADR-RES ovarian, 105%.
Take `CCN1CCCC(N2c3ccccc3Sc3ccccc32)C1` (stereo not given): the growth is 96.3% with SR leukemia; 95.5% in the test on RPMI-8226 leukemia; 102% in the test with OVCAR-8 ovarian; 106% in the test with OVCAR-5 ovarian; 97.9% in the test with OVCAR-4 ovarian; 111% in the test with SK-OV-3 ovarian. Besides, the growth in the test with IGROV1 ovarian is 91.3%; in the test with OVCAR-3 ovarian, 98.5%; in the test with HS 578T breast it was 99.6%; with NCI/ADR-RES ovarian, 99.7%.
In the case of `O=[N+]([O-])c1ccc2[nH]c(=S)n(/C=C(/c3ccc(Cl)cc3Cl)S(=O)(=O)Cc3ccc(Cl)cc3Cl)c2c1`, the growth was 83.1% in the test on SR leukemia; 98.7% in the test on RPMI-8226 leukemia; 93.7% in the test on OVCAR-8 ovarian; 108% in the test on OVCAR-5 ovarian; 95.9% in the test on OVCAR-4 ovarian; 99.1% with SK-OV-3 ovarian. Moreover, the growth in the test with IGROV1 ovarian is 104%; in the test on OVCAR-3 ovarian, 117%; in the test with HS 578T breast it was 106%; with NCI/ADR-RES ovarian it was 100%.
Regarding `Cc1cccnc1NC1OC(=O)c2ccccc21` (stereo not given), the growth was 93.8% with SR leukemia; 106% in the test with RPMI-8226 leukemia; 107% in the test on OVCAR-8 ovarian; 106% with OVCAR-5 ovarian; 117% in the test with OVCAR-4 ovarian; 94.6% in the test with SK-OV-3 ovarian. The growth was 101% with IGROV1 ovarian, 107% with OVCAR-3 ovarian, 138% in the test with HS 578T breast and 103% in the test with NCI/ADR-RES ovarian.
For `c1ccc(Oc2c3ccccc3nc3ccccc23)cc1`, the growth in the test on SR leukemia was -0.679% (active); in the test on RPMI-8226 leukemia, -20.9% (active); in the test with OVCAR-8 ovarian, 23.7%; with OVCAR-5 ovarian it was 35.3%; in the test with OVCAR-4 ovarian it was 15%; with SK-OV-3 ovarian it was 39%. The growth in the test with IGROV1 ovarian was -9.18% (active); in the test with OVCAR-3 ovarian, -3.62% (active); in the test with HS 578T breast, 12.2%; in the test with NCI/ADR-RES ovarian, 47.6%.
